GDH-TPI counter-1 = inhibits GDH-TPI coupling enzymes, artifact for Mtb FBA screen | actives 1.2% (n = 360,000) | GDH-TPI coupled enzyme counterscreen, NADH absorbance | inhibition, % at 4.8 µM | AID 588335; in the data active = inhibition above about 30%;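 also: 0% = DMSO wells and 100% = wells lacking the enzyme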
Rv3671c protease = inhibits the M. tuberculosis serine protease Rv3671c. actives 0.048% (n = 320,000). P9WHR9. AID 2606. inhibition, % at 5.96 µM; in the data active = inhibition above about 38%;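 also: extracellular domain of Rv3671c used as enzyme; 0% = enzyme with DMSO and 100% = no enzyme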
Target sequence (P9WHR9 whole entry, looked up, the tested form may be a part): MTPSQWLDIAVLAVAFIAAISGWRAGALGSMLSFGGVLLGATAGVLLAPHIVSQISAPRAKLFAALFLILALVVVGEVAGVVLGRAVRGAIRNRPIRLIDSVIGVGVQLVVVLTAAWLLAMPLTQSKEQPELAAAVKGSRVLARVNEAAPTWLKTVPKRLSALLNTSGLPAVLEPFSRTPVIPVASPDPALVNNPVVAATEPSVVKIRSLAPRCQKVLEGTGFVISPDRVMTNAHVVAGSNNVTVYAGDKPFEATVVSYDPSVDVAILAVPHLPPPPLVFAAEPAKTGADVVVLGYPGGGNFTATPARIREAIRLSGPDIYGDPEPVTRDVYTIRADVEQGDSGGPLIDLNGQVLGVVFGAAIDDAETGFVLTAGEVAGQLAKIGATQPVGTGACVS
Mtb bLac sens = beta-lactam sensitization of Mtb H37Rv; M. tuberculosis H37Rv growth with meropenem, percent inhibition; inhibition, % at 25 µM; actives 0.27% (n = 330,000); AID 434955; call rule not given here;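 also: growth measured after seven days incubation then overnight dye step; 0% = bacteria only wells and 100% = bacteria with antibiotic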
Mtb FBA inh = Mtb fructose-bisphosphate aldolase inhibition | inhibition, % at 1 µM | purified M. tuberculosis FBA, fluorescence read-out | AID 588726 | P9WQA3 | actives 2.3% (n = 360,000);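 also: 0% = vehicle and 100% = reference inhibitor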
Mtb UGM inh = Mtb UDP-galactopyranose mutase inhibition. P9WIQ1. purified UGM, fluorescence polarization probe displacement. inhibition, % at 10 µM. actives 0.06% (n = 320,000); in the data active = inhibition above about 10%, passing the limit was not always enough; inconclusive = no clear call, values can overlap the other calls
Mtb FBA inh conf = confirmation of M. tuberculosis fructose-bisphosphate aldolase inhibitors; purified M. tuberculosis FBA, fluorescence read-out; inhibition, % at 1 µM; shares compounds with Mtb FBA inh; AID 651616; actives 78% (n = 5,600);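 also: 0% = vehicle wells and 100% = reference inhibitor wells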
GDH-TPI counter-2 = GDH-TPI inhibition counter-screen for FBA inhibitors; shares compounds with Mtb FBA inh; GDH-TPI coupled enzyme counterscreen, fluorescence; inhibition, % at 1 µM; actives 81% (n = 5,600); AID 652141; in the data active = inhibition above about 10%
GDH-TPI DR = GDH-TPI dose response counter-screen for Mtb FBA. actives 79% (n = 170). shares compounds with Mtb FBA inh. GDH-TPI coupled enzyme assay, fluorescence, artifact counterscreen. IC50, µM. AID 652145; call rule not given here
* = called active by the depositor; ? = inconclusive; nt = no result shown; + = active, no number. In the library only some 3.5% were active in any assay of this set; here they are far more common. Rule as the data show it, unless noted: active = inhibition above about 27%; inactive = the rest.

SMILES	GDH-TPI counter-1	Rv3671c protease	Mtb bLac sens	Mtb FBA inh	Mtb UGM inh	Mtb FBA inh conf	GDH-TPI counter-2	others
CN(CC(=O)Nc1ccc(F)c(F)c1F)C(=O)Cc1ccc(S(=O)(=O)N2CCOCC2)s1	-5	nt	nt	-1	nt	nt	nt
O=C(NCCNc1ccc(Cl)cc1[N+](=O)[O-])c1ccccc1F	-6	4	-10	-5	2	nt	nt
CC1CCCCN1Cc1ccc(N)cc1 (stereo not given)	-7	2	9	1	0	nt	nt
CC12CCC(C(=O)N(CC3CO3)C1=O)C2(C)C (stereo not given)	-1	-8	2	-4	0	nt	nt
CCOC(=O)/C=c1/s/c(=C/c2ccc3cc(OC)ccc3c2)c(=O)n1CC(=O)NCC1CCCO1 (stereo not given)	1	nt	nt	5	nt	nt	nt
COC(=O)c1cc(C)nc(N)c1C#N	3	-3	1	108*	1	128*	82*
CN(C)CCNC(=O)c1cccn(Cc2cc(C(F)(F)F)cc(C(F)(F)F)c2)c1=O	12	8	-2	61*	1	2	-2
COCCn1c(=N)c(S(=O)(=O)c2ccc(F)cc2)cc2c(=O)n3cccc(C)c3nc21	-13	-1	-4	-3	-2	nt	nt
COc1ccc(NC(=O)CN(C)C(=O)c2cc(-c3ccco3)nc3ccccc23)cc1	14	10	-6	45*	-1	+	+
CC(C)CC(=O)Nc1ccc(-c2cn3ccsc3n2)cc1	8	11	1	3	-2	nt	nt
COc1ccc2sc(C)cc(=O)c2c1	15	nt	nt	107*	nt	88*	52*
CCOC(=O)C(C)Sc1nc(-c2cccs2)ccc1C#N (stereo not given)	21	-6	93	41*	-1	2	4
COc1cc2cc(CN(CCO)S(=O)(=O)c3ccccc3Cl)c(=O)[nH]c2cc1OC	33*	0	-7	49*	-2	118*	101*
CC(=O)c1ccc2c(c1)C1C(Cl)C(Sc3ccccc3[N+](=O)[O-])CC1C(C(=O)O)N2 (stereo not given)	14	2	-7	-9	-2	nt	nt
Cc1nc(Nc2ccc3c(c2)OCCO3)c2oc3ccccc3c2n1	13	-9	29	3	0	nt	nt
O=C(NNC(=O)c1cc(Cl)ccc1O)c1ccc(NS(=O)(=O)c2cccs2)cc1	13	-3	6	29*	3	+	+
N#C/C(=C\c1cccs1)Sc1nc2ccccc2s1	9	-3	-10	101*	1	10	-1
O=C(N/N=C/c1cccnc1)c1cc(-c2cccs2)nc2ccccc12	16	-10	-3	56*	2	51*	50*
COc1cc(NS(=O)(=O)c2ccc(NC(=O)c3cccs3)cc2)nc(OC)n1	1	-12	6	75*	4	-1	-8
O=C(N/N=C/c1c(O)n(CCc2ccc(F)cc2)c(=O)[nH]c1=O)c1ccncc1	21	-2	100	3	2	nt	nt
CSc1nnc(C(C)c2ncc(C(F)(F)F)cc2Cl)n1C (stereo not given)	3	15	-4	0	0	nt	nt
CCOC(=O)NN1C(=O)c2ccccc2NC1c1ccc(OC)c(OC)c1 (stereo not given)	-9	3	-1	43*	-1	5	-4
[O-]/C(=C(\C(=S)Nc1cccc2ccccc12)[n+]1cccc(CO)c1)c1ccc(Cl)s1	3	nt	nt	31*	nt	151*	129*
O=C1C(=O)N(Cc2cccnc2)C(c2cccc([N+](=O)[O-])c2)/C1=C(/O)c1ccc2c(c1)OCO2 (stereo not given)	19	-7	-1	2	-2	nt	nt
COc1cc2cc(Oc3ccc4ccc(=O)oc4c3)c(=O)oc2cc1O[C@@H]1O[C@H](CO)[C@@H](O)[C@H](O)[C@H]1O	19	0	2	16	-3	nt	nt
COCCCn1c(=N)c(C(N)=S)cc2c(=O)n3cccc(C)c3nc21	10	13	-1	73*	-1	57*	42*

From PubChem
